Hits are enriched below; roughly 2.4% of the tested compounds scored in any of these assays.
M1 PAM parental – nonselective activator or artifact in parental CHO-K1 calcium assay. ATP EC20, Fluo-8 calcium fluorescence; 0% at ATP EC20, 100% at ATP max. activation, % at 3 µM. 360,000 tested, 0.02% active. AID 602247;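 active = activation above the run cutoff, the mean activation of all test compounds plus 3 SD, cut at about 40% in these data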;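 note: peak over basal fluorescence ratio in a 140 s read after ATP addition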
CHO-K1 Ca antag – nonselective inhibitor or artifact in parental CHO-K1 cells; ATP-induced calcium, Fluo-8 fluorescence; inhibition, % at 3 µM; 360,000 tested, 0.6% active; AID 602250;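 active = inhibition above a per-plate cutoff, the plate's mean sample inhibition plus 3 SD, cut at about 24% in these data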;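 note: 0% = DMSO plus EC80 ATP and 100% = DMSO alone without ATP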
M1 ag parental – counter-screen for M1 agonists: effect in parental CHO-K1 cells. Fluo-8 calcium fluorescence; scaled to maximal ATP response, vehicle zero. 360,000 tested, 0.48% active. AID 602248. activation, % at 3 µM; in the data active = activation above about 15%;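 note: untransfected CHO-K1 host cells lacking M1 receptor as counterscreen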
M1 antag – antagonists of human M1 muscarinic receptor | P11229 | CHO-K1 hM1, Fluo-8 calcium fluorescence, ACh EC80 antagonist | inhibition, % at 3 µM | 360,000 tested, 1.3% active | AID 588852;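 active = percent inhibition above its own plate's cutoff, namely the mean of that plate's compound wells plus 3 SD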;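 note: peak over basal fluorescence ratio during 140 s after agonist addition; 0% = ACh EC80 plus DMSO and 100% = DMSO alone without agonist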
Target sequence (P11229 whole entry, looked up): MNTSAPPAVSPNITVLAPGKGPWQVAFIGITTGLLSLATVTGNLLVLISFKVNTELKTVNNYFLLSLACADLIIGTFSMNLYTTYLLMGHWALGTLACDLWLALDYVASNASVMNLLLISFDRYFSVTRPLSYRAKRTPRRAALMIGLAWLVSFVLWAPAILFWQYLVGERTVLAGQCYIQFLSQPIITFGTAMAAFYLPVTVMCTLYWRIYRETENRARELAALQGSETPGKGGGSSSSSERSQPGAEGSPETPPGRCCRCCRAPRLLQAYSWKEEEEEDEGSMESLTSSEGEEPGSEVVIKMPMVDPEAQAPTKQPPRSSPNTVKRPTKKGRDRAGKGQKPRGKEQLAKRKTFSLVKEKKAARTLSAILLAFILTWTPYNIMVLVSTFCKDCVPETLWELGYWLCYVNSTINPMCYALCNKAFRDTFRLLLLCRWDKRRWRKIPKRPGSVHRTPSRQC
CHRM1 agonist – activates human CHRM1 receptor | P11229 | CHO-K1 hM1, Fluo-8 calcium fluorescence, agonist mode; 0% DMSO, 100% acetylcholine EC100 | activation, % at 3 µM | 360,000 tested, 0.33% active;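 active = activation above the run's mean compound activation plus 3 SD, cut at about 16% in these data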;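 note: peak over basal fluorescence ratio within a 140 s kinetic read after compound addition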
CHRM1 PAM – human CHRM1 positive allosteric modulation | 360,000 tested, 0.088% active | activation, % at 3 µM | AID 588819 | CHO-K1 hM1, Fluo-8 calcium fluorescence, ACh EC20; 0% = ACh EC20, 100% = maximal ACh; in the data active = activation above about 19%, passing the limit was not always enough
The depositor's hits bear a star.

SMILES | M1 PAM parental | CHO-K1 Ca antag | M1 ag parental | M1 antag | CHRM1 agonist | CHRM1 PAM
COC(=O)c1ccc(CN2CCN(C3CCCCC3)C(CCO)C2)cc1 (stereo not drawn) | 17.9 | -19.5 | 1.4 | 60.2* | -6.5 | -22.6
COc1cccc(Nc2ncnc3ccccc23)c1 | -15.6 | -3.5 | 0.7 | 14.2 | -5.5 | -8.3
COc1ccc(N2CC(NC(=O)Nc3ccccc3)CC2=O)cc1 (stereo not drawn) | 1.2 | 10.8 | 15.3* | 1.4 | 2.4 | 1.8
COC(=O)[C@@H]1CCCN1C(=O)c1ccc(OC2CCN(Cc3ccccn3)CC2)cc1 | -9.7 | -12.8 | -0.3 | -21.9 | -3.8 | 27.6*
Cc1c(C(=O)NCCC2=CCCCC2)oc2ccc(S(=O)(=O)N3CCC4(CC3)OCCO4)cc12 | 2.1 | 12.3 | 4.6 | 35.5* | -0.8 | -11.7
COc1cccc(NS(=O)(=O)c2ccc(-n3cccn3)cc2)c1 | -0.4 | 12.2 | 16.2* | 43.9* | 3.7 | -17.5
O=C(O)CSc1ccc2ccccc2n1 | 6.6 | -6.3 | 0.1 | 12.2 | -1.6 | -13.3
COC(=O)C1=C(C)NC(C)=C(C(=O)OC)C1c1ccc(NC(C)=O)cc1 | 11.8 | -15.2 | 0.5 | -12.3 | 32.2* | -4.9
CCC(=O)N1CCN(c2ccc(NC(=S)NC(=O)COc3ccccc3)cc2)CC1 | -4.7 | 1.6 | 14.6 | 30.0* | 2.5 | -15.6
CCOc1cc2c(cc1/C=C(/C#N)c1ccc(C(=O)O)cc1)OCO2 | 4.2 | 7.0 | 17.6* | -9.3 | -4.7 | 4.5
COc1cc(N=c2c([N+](=O)[O-])nn(-c3ccc4c(c3)OCCO4)n2O)cc(OC)c1 | 13.4 | -9.7 | 1.7 | -5.3 | -4.1 | 2.3
Cc1ccccc1NC(=O)Cn1nc(-c2ccccc2)nc1-c1ccccc1 | -6.5 | 24.2* | -0.2 | -2.6 | 1.2 | 9.9
COc1cccc(CNc2ccc3c(c2)CCC3)c1 | -6.5 | -13.4 | 0.3 | -17.2 | -2.5 | -5.0
O=C(c1cc2ccccc2cc1O)N1CCN(c2ccc([N+](=O)[O-])cc2)CC1 | -8.8 | 14.2 | 6.2 | 15.9 | 0.1 | -6.7
COc1cc(NC(=S)N2CCN(C/C=C/c3ccccc3)CC2)cc(OC)c1 | 18.0 | -11.8 | 1.6 | -7.2 | -9.3 | 9.3
O=C(NCCCCCCNC(=O)c1ccccc1O)c1ccccc1O | -9.1 | 0.9 | 18.8* | 32.5* | -0.9 | -23.0
O=C(NCCc1ccc(Cl)cc1)C1CCCN(c2ncnc3c2nc2n3CCCCC2)C1 (stereo not drawn) | 6.8 | -13.5 | 0.7 | -0.6 | -4.5 | -0.1
CCCCOc1ccc(C(=O)OC2CC(C)N(C)CC2C)cc1 (stereo not drawn) | 15.1 | -16.0 | 0.4 | 44.4* | -6.4 | -24.8
CS(=O)(=O)N1CCC(C(=O)N2CCN(c3ccccc3F)CC2)CC1 | 19.3 | -1.1 | 17.0* | -6.8 | -6.6 | 10.9
COc1ccc(N=Cc2c(O)cc(C)oc2=O)cc1 | 1.1 | 16.4 | 15.8* | 3.1 | -4.1 | -2.2
Cc1ccc(OCC(=O)Nc2nnc(C3CCCO3)s2)c(Br)c1 (stereo not drawn) | -15.4 | 6.3 | -0.8 | 36.5* | -5.4 | -15.0
CCN1C(=O)N2C[C@H]3CON(C)[C@H]3C[C@H]2c2ccccc21 | 12.8 | 6.0 | 0.9 | -4.2 | -4.0 | 3.9
Cc1ccc(NC(=S)NC(=O)c2ccc(Br)o2)c(C)c1 | 3.3 | 9.5 | 19.3* | -7.2 | -11.8 | 10.6
COC(=O)/C(=C\C=C\c1ccccc1)NC(=O)c1ccccc1 | -9.3 | 28.7* | 3.0 | -4.5 | -3.9 | -3.4
COc1ccc(-c2cc(-c3ccccc3O)[nH]n2)cc1OC | -8.7 | 25.1* | 0.0 | 31.3* | -3.5 | -8.3
SMILES | M1 PAM parental | CHO-K1 Ca antag | M1 ag parental | M1 antag | CHRM1 agonist | CHRM1 PAM
Cc1c(C(C)C[C@H](C)O)oc(=O)c2c1Oc1c(C)c(C(C)C[C@H](C)O)oc(=O)c1C2 (stereo partly drawn) | -3.2 | 2.8 | -0.1 | -0.1 | -8.9 | 7.8
Cc1ccc(S(=O)(=O)N(C)C)cc1NC(=O)COc1ccccc1C(=O)Nc1ccccc1 | -10.6 | 13.9 | 5.1 | 16.0 | -2.5 | -8.9
CN(C)C(CNC(=O)c1cccc(NS(=O)(=O)c2ccc(Br)cc2)c1)c1ccco1 (stereo not drawn) | 1.0 | 3.1 | 1.0 | 69.5* | -7.1 | -26.5
CCc1nn(CC(=O)NCCCN(CC)Cc2ccccc2)c(=O)c2cc3sccc3n12 | -10.1 | -9.0 | -0.1 | 43.6* | -12.7 | -27.6
O=C(c1sccc1-c1ccccc1)N1CCN(S(=O)(=O)c2ccccc2F)CC1 | -3.5 | -9.0 | 3.7 | 1.0 | -3.3 | -2.6
CCC1CCCCN1CCCNC(=O)CSc1nc2nc(C)c(Cc3ccccc3Cl)c(C)n2n1 (stereo not drawn) | 16.6 | -8.0 | 1.3 | 50.8* | -5.4 | -22.6
O=S(=O)(c1cccc(COc2ccc(Cl)cc2Cl)c1)N1CCOCC1 | 10.7 | -6.5 | 3.1 | -11.8 | -2.2 | 5.8
CCc1ccc(N(C(=O)c2ccoc2C)C(C(=O)NC2CCCC2)c2ccc(OC)cc2)cc1 (stereo not drawn) | -14.4 | 27.6* | -0.7 | 16.2 | -5.9 | -8.3
O=C(CC(=O)N/N=C\c1ccccc1)NCCc1ccccc1 | -5.1 | 1.2 | -0.1 | 10.5 | 0.0 | -9.9
CN1CCN(C(=O)/C(=C/c2ccc(F)cc2)NC(=O)c2ccccc2)CC1 | -16.8 | 12.6 | 0.4 | 0.4 | -7.2 | 1.0
Cc1cccn2c(=O)nc(SCC(=O)N3CCC(C)CC3)nc12 | 8.6 | -2.9 | 0.6 | -9.3 | -2.3 | 10.1
O=C1CC(N2CCN(C3CC(=O)N(CCc4ccccc4)C3=O)CC2)C(=O)N1CCc1ccccc1 (stereo not drawn) | -8.5 | -1.4 | 1.6 | 0.3 | -3.4 | 0.4
CCN(CC)CCNC(=O)c1ccc(NC(=O)c2ccc(COc3ccccc3)cc2)cc1 | 16.6 | -7.9 | 1.7 | 53.0* | -6.0 | -23.6
CN(C)Cc1ccccc1C(O)(c1ccccc1)c1ccccc1 | 3.2 | -21.9 | 1.3 | 30.2 | -8.3 | -22.8
CCOc1ccc(NC(=O)c2ccccc2CO)cc1 | -6.9 | 29.8* | 0.1 | -6.3 | -5.9 | 2.6
CCN(CC)CCNC(=O)c1ccc(NC(C)=O)cc1 | 11.4 | -1.1 | 0.8 | -18.2 | -1.6 | -1.4
Cc1cc(=O)n2nc(N3CCCC(C(=O)NCc4ccccc4Cl)C3)sc2n1 (stereo not drawn) | 15.4 | -16.2 | 0.6 | -6.1 | -11.5 | 7.8
CC1CCN(C(C)C(=O)Nc2cc(S(=O)(=O)N3CCCCC3)ccc2Cl)CC1 (stereo not drawn) | 10.8 | -11.9 | 0.2 | -8.3 | -3.1 | 2.1
Cc1cc(Nc2ccc(Cl)cc2)nc(NCc2ccccc2)n1 | 16.2 | 12.1 | 8.5 | 3.2 | 0.8 | 6.6
